What all share (assay): NCI-60 one-dose screen, 48 h (100 = growth as untreated, 0 = no growth, -100 = all killed)
What all share (settings): 10 µM unless noted

Test [1] concerns NCI-H23 lung.
Test [2] deals with NCI-H226 lung.
Test [3] concerns NCI-H322M lung.
Test [4] concerns HOP-62 NSCLC.
In test [5] the test system is NCI-H460 lung.
Test [6] concerns HOP-92 NSCLC.
For test [7], the system named is NCI-H522 lung.
In test [8] the test system is A549/ATCC NSCLC.
Test [9] has as its system 786-0 renal.
Test [10] has as its system COLO 205 colon.

The panel holds about 83,000 compounds, 20% with a hit somewhere; the sample as a whole holds those more often.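 Single-dose data. Exposure time 48 hours. Values below 10 considered active.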 A number with no mark means an inactive call. The source made the active and inactive calls.

Turning to `O=C(NN1C(=O)/C(=C/C=C/c2ccc([N+](=O)[O-])o2)SC1=S)c1ccncc1`, the growth in test [1] was -88.8% (active); in test [2], -52.7% (active); in test [3] it was -16.3% (active); in test [4], -97.5% (active); in test [5] it was -53.6% (active); in test [6], -85.1% (active). Also, the growth in [7] was -83.8% (active); in test [8] it was -34.7% (active); in [9], -79.9% (active); in test [10], -96.9% (active).

Regarding `O=C(N/N=C/c1ccsc1)c1[nH]c2ccc(Br)cc2c1-c1ccccc1`, the growth was -78% (active) in test [1]; -49.5% (active) in test [2]; -7.27% (active) in test [3]; -64.7% (active) in test [4]; -72.5% (active) in test [5]; -50.5% (active) in test [6]. Besides, the growth is -70.9% (active) in test [7], 3.43% (active) in [8], -60.8% (active) in test [9] and -63.1% (active) in [10].

As for `CC1CCc2c(sc3nc(SCC(=O)c4cccc(Br)c4)n(-c4ccccc4)c(=O)c23)C1` (stereo not given), the growth was 11.3% in test [1]; 19.7% in [2]; 74.5% in test [3]; 39.9% in test [4]; 55% in test [5]; 44% in test [6]. The growth in [7] is 40.3%; in [8], 92.3%; in test [9] it was 18.8%; in [10], 25.3%.

For `COc1ccc2c(c1)C(Sc1ccc(Cl)cc1)c1c(nc(N)c(C#N)c1N)O2` (stereo not given), the growth in test [1] was 74.6%; in [2] it was 64.9%; in [3] it was 86.4%; in test [4] it was 61.8%; in [5], 63.2%; in [6] it was 76.7%. The growth in test [7] was 54.5%; in test [8] it was 53.7%; in [9], 61.8%; in test [10], 87.2%.

Consider `CN(C)c1nc(NCCNS(=O)(=O)c2ccc(C3=Nc4c(N)nc(N)nc4NC(c4ccc(Cl)cc4)C3)cc2)nc(N2CCOCC2)n1` (stereo not given), for which the growth is 69.2% in test [1]; 58.6% in test [2]; 69.3% in test [3]; 57.1% in test [4]; 59.1% in test [5]; -10.8% (active) in test [6]. The growth was 65.3% in test [7], 63.4% in test [8], 40.7% in [9] and 66.5% in [10].

In the case of `COc1ccc2ccccc2c1/C=C1\SC(=Nc2ccc(O)cc2)NC1=O`, the growth is 19.3% in test [1]; -5.11% (active) in test [2]; 32.7% in [3]; 23.8% in test [4]; 11.1% in test [5]; 18.3% in [6]. In addition, the growth in test [7] is -24% (active); in test [8], 11.5%; in test [9], 17.7%; in test [10], -22.2% (active).

Take `Cc1cc(=O)oc2cc(OCC(O)CNN3C(=O)c4cccc5c(N6CCN(C)CC6)ccc(c45)C3=O)ccc12` (stereo not given): the growth was 98.4% in test [1]; 102% in [2]; 101% in [3]; 99.8% in test [4]; 99.4% in test [5]; 68.3% in test [6]. Also, the growth in [7] is 98.2%; in [8], 99.8%; in test [9] it was 97.8%; in [10], 87.7%.

Consider `CC(=O)c1c2c(c3ccc4c5ccccc5ccc4n13)C(=O)c1ccccc1C2=O`, for which the growth is 68.4% in test [1]; 54.8% in [2]; 92.9% in [3]; 70.7% in [4]; 28% in test [5]; 94.9% in test [6]. Besides, the growth in [7] is 91.9%; in [8], 84.1%; in [9], 78.5%; in [10] it was 99.8%.

As for `Nc1cc2ccccc2c(=O)n1NC(=O)c1ccc(Br)cc1`, the growth was 81.8% in test [1]; 69% in [2]; 74.4% in test [3]; 101% in test [4]; 98.6% in test [5]; 103% in test [6]. Also, the growth in [7] is 96.7%; in test [8] it was 100%; in test [9], 107%; in test [10] it was 114%.

Take `Cc1ccc(Cl)cc1NC(=O)N/C(N)=N/c1nc2ccccc2s1`: the growth in [1] was -9.8% (active); in test [2], 0.832% (active); in test [3], 18.6%; in test [4], -11.7% (active); in test [5], -8.76% (active); in [6], -23% (active). Further, the growth in test [7] is -61.9% (active); in test [8] it was -36.9% (active); in test [9], -2.48% (active); in test [10] it was -91.1% (active).

Consider `CC1=C(C)C(=O)C(NCCN2CCOCC2)=C(Br)C1=O`, for which the growth in [1] is -0.608% (active); in [2], 67.1%; in [3] it was 91.5%; in [4] it was 87.2%; in test [5], 98%; in test [6] it was 38.7%. The growth in test [7] is -18.4% (active); in [8] it was 87.6%; in test [9], 100%; in test [10], 130%.

Source of the values: PubChem BioAssay (NCI).
